Results as given in PubChem BioAssay AID1345085 (National Center for Advancing Translational Sciences (NCATS), 2018).
Results filed as inconclusive are left out. The source made the active and inactive calls. Calls come from the whole dose curve; as a rule, active = well fitted cell-killing curve with a large enough effect; inconclusive = small, poorly fitted or top-dose-only effect, or effect the other way; inactive = no such curve, though single readings can be large or run the other way. *1 amine or outer side, *2 acyl side, *3 side chain or, on linkers, in order; H or OH if unused. Where a SMILES comes first, the peptide text is derived from it. Bridges are numbered along the chain shown (N, C = ends). Roman numbers before positions name the chains, in order. [ ]: non-standard residue; d: D form. Actinocin(9to1) = Cc1c2oc3c(C)ccc(C(=O)[*:1])c3nc-2c(C(=O)[*:2])c(N)c1=O; NMeV = CN[C@H](C(=O)O)C(C)C; Sar = CNCC(=O)O
% is set by controls: 0 for no effect and ±100 for the full control effect; potency is the fitted concentration of half-maximal effect.
Note: nearly all actives have a fitted effect of over 55% in size.

These compounds were tested on SKOV3 (assay: Confirmatory qHTS for gynecologic anti-cancer compounds from libraries of approved drugs and bioactive compounds). Details: gynecologic cancer cell panel viability, ATPlite luminescence, 48 h; series mostly up to 57.6 µM; activity change, negative = viability loss: at the top concentration.
Outline: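 Cells (1,000/well) were plated, left 16 h at 37 C/5% CO2, then given compound at 11 concentrations (1:3) from 57.5 uM to 0.977 nM for 48 h. ATPlite luminescence after 15 min at room temperature gave IC50 values.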
With `Cc1cc(C(C)Nc2ccccc2C(=O)O)c2nc(N3CCOCC3)cc(=O)n2c1` (centres undefined) the Potency was 3.06 µM (active). `CC(=O)Nc1cccc(-n2c(=O)n(C3CC3)c(=O)c3c(Nc4ccc(I)cc4F)n(C)c(=O)c(C)c32)c1` was tested, and the Potency was 0.306 µM (active). In the case of `Cc1cc(SCc2sc(-c3ccc(C(F)(F)F)cc3)nc2C)ccc1OCC(=O)O`, the “activity change, negative = viability loss” value is reported as -4.3% (inactive). In the case of `Cc1cncc2cccc(S(=O)(=O)N3CCCN(C(=O)CN)C[C@@H]3C)c12`, the “activity change, negative = viability loss” value is reported as -34.9% (inactive). With `CN1CCN(CCOc2cc(OC3CCOCC3)c3c(Nc4c(Cl)ccc5c4OCO5)ncnc3c2)CC1` the “activity change, negative = viability loss” value was -28% (inactive). With `COc1ccc(-c2cc3nccn3c(Nc3ncccc3C(N)=O)n2)cc1OC` the “activity change, negative = viability loss” value was 25.3% (inactive). With `NS(=O)(=O)OC[C@@H]1C[C@@H](n2ccc3c(N[C@H]4CCc5ccccc54)ncnc32)C[C@@H]1O` the “activity change, negative = viability loss” value was -8.5% (inactive). For `O=c1cc(CN2CCOCC2)occ1OCCCCCSc1ccnc2cc(C(F)(F)F)ccc12`, the “activity change, negative = viability loss” value was -9.95% (inactive). `CCS(=O)(=O)N1CCN(c2ccc(Nc3ncc(C(N)=O)c(NC4CC4)n3)cc2)CC1` was tested, and the Potency was 15.3 µM (active). `N#CC1(c2cccc(C(=O)Nc3cc(Oc4ccc5nc(NC(=O)C6CC6)sc5n4)ccc3F)c2Cl)CC1` was tested, and the Potency was 17.2 µM (active). For `CCCCc1oc2ccccc2c1C(=O)c1cc(I)c(OCCN(CC)CC)c(I)c1`, the Potency was 70.8 µM (active). In the case of `O=C1c2c(O)ccc(O)c2C(=O)c2c(NCCNCCO)ccc(NCCNCCO)c21`, the Potency is reported as 0.544 µM (active). `S=c1nc[nH]c2nc[nH]c12` was tested, and the Potency was 5.44 µM (active). `Cc1c2oc3c(C)ccc(C(=O)N[C@@H]4C(=O)N[C@H](C(C)C)C(=O)N5CCC[C@H]5C(=O)N(C)CC(=O)N(C)[C@@H](C(C)C)C(=O)O[C@@H]4C)c3nc-2c(C(=O)N[C@@H]2C(=O)N[C@H](C(C)C)C(=O)N3CCC[C@H]3C(=O)N(C)CC(=O)N(C)[C@@H](C(C)C)C(=O)O[C@@H]2C)c(N)c1=O` (I: T[dV]P[Sar][NMeV] / II: T[dV]P[Sar][NMeV]; ester I:1-I:C, II:1-II:C; linker I:N-II:N via Actinocin(9to1)) was tested, and the Potency was 0.544 µM (active).
